# The list is not random: actives were taken first. Their share in the collection is about 4.1%.
# TIM10 inh – growth inhibitors of TIM10 yeast strain | S. cerevisiae TIM10 strain growth, BacTiter-Glo luminescence, 24 h | 330,000 compounds, 1.4% hits | inhibition, % at 10 µM;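 active = inhibition of 40% or more at the single tested concentration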;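 note: wild-type TIM10 isogenic control strain grown at permissive 25 °C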
# NLRP3 yeast inh – NALP3 inhibition in yeast; Yeast reconstituted NLRP3/ASC/caspase-1, beta-gal luminescence, 24 h; inhibition, % at 10 µM; 330,000 compounds, 0.39% hits; AID 2825;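 active = inhibition of 50% or more; inactive = inhibition below 50%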;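 note: plate controls were induced DMSO wells for no effect and uninduced yeast grown without galactose for full effect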
# tim23-1 inh – inhibits growth of tim23-1 mutant yeast. S. cerevisiae tim23-1 growth, BacTiter-Glo luminescence, 24 h. 330,000 compounds, 1.3% hits. inhibition, % at 20 µM;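 active = growth inhibition of the mutant yeast at or above 50%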;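 note: temperature-sensitive mutant grown at 25 °C; plate controls were DMSO-treated mutant yeast for no effect and medium wells lacking yeast for full effect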
# NALP1 yeast inh – inhibitors of NALP1 inflammasome in yeast; S. cerevisiae NALP1/ASC/caspase-1 growth, X-gal OD620, 72 h; inhibition, % at 10 µM; 280,000 compounds, 0.61% hits; in the data active = inhibition mostly above about 24%, no sharp cut-off; inactive = mostly below about 32%
# tim10-1 inh – tim10-1 yeast growth inhibition; S. cerevisiae tim10-1 ts strain growth, BacTiter-Glo, 24 h; inhibition, % at 20 µM; 330,000 compounds, 2.2% hits;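 active = inhibition of at least 40%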;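 note: mutant grown at 25 °C; 0% = DMSO wells with yeast and 100% = wells holding no yeast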
# tim10-1 confirm – confirmation of tim10-1 mutant yeast growth inhibitors | S. cerevisiae tim10-1 ts strain growth, BacTiter-Glo, 24 h | 7,400 compounds, 56% hits | inhibition, % at 20 µM | shares compounds with tim10-1 inh | AID 463213;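 active = inhibition of yeast growth at or above a set limit in either of two repeat tests at 20 µM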;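 note: tim10-1 mutant grown at permissive 25 °C to find synthetic lethal compounds; 0% = DMSO yeast wells and 100% = medium wells without yeast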
# TIM10 conf – TIM10 yeast growth inhibition, confirmed; shares compounds with TIM10 inh; S. cerevisiae tim10 strain growth, BacTiter-Glo luminescence, 24 h; inhibition, % at 10 µM; 4,600 compounds, 63% hits; AID 463215;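 active = inhibition of yeast growth at or above a set limit in either of two replicates at 10 µM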;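 note: this counterscreen used the strain with wild-type TIM10; 0% = yeast with DMSO and 100% = medium wells lacking yeast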
# * hit, by the source's call; x = not tested or not shown.
SMILES,TIM10 inh,NLRP3 yeast inh,tim23-1 inh,NALP1 yeast inh,tim10-1 inh,tim10-1 confirm,TIM10 conf
COc1ccc(Cc2nnc(NC(=O)Nc3ccccc3)s2)cc1OC,10,4,9,14,-2,x,x
CN1CCN(CCC(=O)N2c3ccccc3Sc3ccc(C(F)(F)F)cc32)CC1,-2,13,-6,15,5,x,x
CN(C)CCNC(=O)Cn1ccc2cc(S(=O)(=O)N3CCCCC3)ccc21,-10,3,1,29,-4,x,x
CN(CC(=O)N(C)CC(=O)Nc1c(Cl)cccc1Cl)Cc1ccc(Br)s1,4,14,-1,x,8,x,x
CCN(CC)C(=O)c1ccc2c(c1[N+](=O)[O-])C(=O)c1ccccc1C2=O,53*,39,38,28,60*,44*,-26
COc1cc(C2C3=C(CC(C)(C)CC3=O)OC3=C2C(=O)CC(C)(C)C3)cc([N+](=O)[O-])c1O,17,-28,33,6,41*,26,x
O=C(Nc1ncc(Cc2cccc(Cl)c2Cl)s1)C1CCCO1 (stereo unspecified),-31,25,30,11,-7,x,x
CC(C)N1CCC2(CC1)N=C(c1ccc3c(c1)OCO3)CC(c1cc(Cl)ccc1O)N2 (stereo unspecified),51*,40,42,68*,53*,45*,51*
Cc1noc(C)c1COc1ccc(C(=O)OCC(=O)NC2CCCCC2C)cc1 (stereo unspecified),19,-1,26,-20,16,x,x
Cc1ccc(-n2nc(C)c(Sc3ccccc3[N+](=O)[O-])c2N)cc1,44*,19,48,35,44*,34*,33*
Clc1ccc(CN2CCN(c3ncnc4scc(-c5cccs5)c34)CC2)cc1,44*,4,29,7,44*,38*,32*
CCCCNC(=O)/C(C#N)=C/c1cccnc1,50*,18,50,40,44*,35*,39*
CN(C)c1ccc(/C=N/n2c(-c3ccccc3Br)n[nH]c2=S)cc1,41*,6,44,x,42*,24,24
O=C(c1cc2ccccc2o1)N1CCN(S(=O)(=O)c2ccc(F)c(F)c2F)CC1,9,14,15,x,8,x,x
CCCCCO,5,5,5,x,3,x,x
Cc1cccc(Cc2cnc(NC(=O)c3ccc(C)o3)s2)c1,45*,24,48,3,55*,40*,48*
O=C(NC(=S)NNC(=O)c1ccco1)c1ccc(Br)cc1,9,24,7,-2,41*,29,x
O=C(NCc1ccco1)c1cc2nc(-c3cccs3)cc(C(F)(F)F)n2n1,14,5,8,-8,43*,28,x
CCCCCCCCC(=O)N/N=C/c1ccccn1,3,23,24,0,34,x,x
CC(=O)N1N=C(c2ccccc2)OC1c1ccc([N+](=O)[O-])s1 (stereo unspecified),51*,19,47,17,47*,69*,32*
CN(C)C(=S)Nc1ccc(Cc2ccncc2)cc1,8,12,6,-11,21,x,x
Nc1cc(Oc2ccc(F)cc2F)cc([N+](=O)[O-])c1,21,-6,-2,15,19,x,x
COc1ccc(CNC(=O)C/C(C)=N/NC(=O)C23CC4CC(CC(C4)C2)C3)cc1,-3,-4,11,7,1,x,x
CC(C)NC(=S)N/N=C/c1ccc(C(C)(C)C)cc1,44*,-15,37,17,41*,8,45*
COc1cc(C=NCC2OCCc3ccccc32)cc(OC)c1 (stereo unspecified),7,6,2,21,9,x,x
SMILES,TIM10 inh,NLRP3 yeast inh,tim23-1 inh,NALP1 yeast inh,tim10-1 inh,tim10-1 confirm,TIM10 conf
CC1C/C(=N\NC(=S)NCc2ccccc2)CC(C)(C)C1 (stereo unspecified),54*,1,48,-2,58*,48*,45*
COc1ccc(C)cc1NC(=O)Nc1ccccc1,21,38,25,11,29,x,x
CC1CCN(C(=O)/C(=C/c2ccccc2Cl)c2ccccc2)CC1,41*,-7,37,-46,41*,31,-27
COc1ccc(C(=O)Nc2ccc(S(=O)(=O)N3CCCCC3)cc2)cc1OC,60*,6,-4,11,49*,33*,-21
CCOC(=O)N1CCC2(CC1)C(C#N)=C(N)Oc1n[nH]c(C)c12,-3,10,3,32,3,x,x
CN(C)c1ccc(Nc2nc(N)c3ccccc3n2)cc1,44*,19,43,6,55*,50*,36*
O=C(CCCN1C(=O)/C(=C/c2ccccc2Cl)SC1=S)NCCCN1CCOCC1,44*,1,38,-4,44*,41*,46*
O=[N+]([O-])CC(c1ccc(F)cc1)c1c[nH]c2ccccc12 (stereo unspecified),43*,-8,44,-1,51*,66*,60*
CN1CCN(c2c([N+](=O)[O-])cnc3ccccc23)CC1,0,2,6,x,-11,x,x
O=C(CCCl)N(Cc1nc2ccccc2c(=O)[nH]1)Cc1cccs1,16,-10,-1,-1,16,x,x
COc1c(S(=O)(=O)n2nc(C)cc2C)ccc(Cl)c1Cl,44*,-8,38,12,49*,44*,42*
CN1CCN(C(=O)CCN2C(=O)/C(=C/c3ccccc3Cl)SC2=S)CC1,44*,13,40,7,44*,24,28
O=c1[nH]c2ccc(Cl)cc2c(-c2ccccc2)c1SC(=S)N1CCOCC1,17,18,14,17,24,x,x
S=C(NCCCN1CCOCC1)Nc1ccc(Cl)c(Cl)c1,13,5,0,27,16,x,x
CCOc1ccc(NC(=S)NC(=O)c2cccnc2)c([N+](=O)[O-])c1,-20,27,-10,1,-24,x,x
O=C(Nc1cccc(C(F)(F)F)c1)c1ccc(Cn2cc(Br)cn2)o1,42*,13,45,2,43*,35*,43*
CCN1C(=O)[C@H]2[C@@H](c3ccc(-c4ccc(OC)cc4)c(OC)c3)N3CCCC[C@@]3(C(=O)OC)[C@H]2C1=O,18,5,30,x,18,x,x
S=c1[nH]nc(COc2ccccc2)n1/N=C/C(Cl)=C/c1ccccc1,52*,38,44,2,60*,56*,46*
c1ccc2c(c1)[nH]c1ccccc12,2,12,-3,x,-10,x,x
CCn1c(/C=C\c2ccccc2C)nc2ccccc2c1=O,21,8,19,5,26,x,x
O=C(OCc1nnc(-c2ccc(Cl)cc2)o1)c1ccncc1,-1,8,23,1,9,x,x
COc1cccc(/C=N/NC(=O)c2c(C)nc3ccc(Br)cn23)c1O,45*,22,11,5,41*,19,61*
